The source made the active and inactive calls. How the source made its calls: active means hit-call score of the fitted dose curve at least 0.9, where 1 is the maximum; inactive means score below 0.9.
read-out: Alpha-fetoprotein (AFP) gene, AFP (gene 174); assay: LTEA_HepaRG_AFP: Life Technologies and Expression Analysis (LTEA) Assay for Alpha-fetoprotein (AFP) gene using HepaRG (AID 2283472); details: mRNA level, 48 h; actives raise or lower the signal;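 on AC50: AFP transcript by TaqMan qRT-PCR normalized to ACTB GAPDH and POLR2A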
Procedure: It is a marker of Undifferentiated hepatocyte.Data from the assay component LTEA_HepaRG_AFP was analyzed into 1 endpoint. This assay endpoint, LTEA_HepaRG_AFP, was analyzed with bidirectional fitting relative to DMSO as the negative control and baseline of activity. Using a type of inducible reporter, measures of mRNA induction for gain or loss-of-signal activity can be used to understand regulation of transcription factor activity. To generalize the intended target to other relatable targets, this assay endpoint is annotated to the background measurement intended target family, where the subfamily is assay control.
A total of 1060 chemcials from the ToxCast library were tested in eight-point concentration-response experiments. Cell culture and cytotoxicity assays were conducted at Thermo Fisher Scientific's Custom Services facility (Madison, WI). A single lot of human HepaRG cells (Thermo Fisher Scientific, Frederick, MD) was used for the cell culture experiments. 96-well format collagen type I coated plates of human HepaRG cells were prepared using established methods. Briefly, cryopreserved HepaRG cells were thawed, plated at a density of approximately 100,000 cells/well in HepaRG Thaw, Plate, and General Purpose media (HPRG770, Thermo Fisher Scientific), and incubated for 48 hours. 0.5% DMSO was selected as vehicle control to balance the requisite need of DMSO in HepaRG cultures to maintain differentiation (for example, baseline metabolism, proportions of hepatocytes vs. cholangiocytes), while enabling further hepatic receptor pathway activation (for example, PXR and CAR) in response to chemical exposure. 48 hours after plating, the culture medium was replaced with HepaRG Serum-Free Incudtion Media. Cells were exposed to each test chemical in duplicate and maintained in CO2 incubators for another 48 hours. Chemical plates were thawed to room temperature and 200x concentrations of treatment groups were prepared. 8-point conentration-reponse curves were made with the highest exposure at 100 uM, followed by half-log dilutions, all in 0.5% DMSO. Each test plate contained variouse controls, induction positive controls (1mM phenobarbital), cytotoxicity positive controls ([…] aflatoxin B1), vehicle controls (0.5% DMSO), and total lysis controls (0.5% DMSO). Cell morphology images were taken using an Essen IncuCyte FLR automated microscope, with six 96-well plates imaged in about 24 minutes. Images were captured and exported and JPEG files. Spent culture media was transfered to black-well plates for the LDH assay, and remaining media was sorted at -80 C for later use. Cells were treated with RLT buffer and frozen until shipped for gene expression analysis. Total RNA was isolated from the cell suspension in 75 uL of Buffer RLT (Qiagen, Germantown, MD 20874) by Quintiles/Expression Analysis (Durham, NC) using a custom isolation procedure. Total RNA from each plate well was transferred to a preamplification plate. Fluidigm's 96.96 Dynamic ArrayTM (Fluidigm, Amsterdam, the Netherlands) technology was used for gene expression analyses by quantitative reverse transcription polymerase chain reaction (qRT-PCR, performed by Quintiles/Expression Analysis, Durham, NC)89. Standard TaqManTM Assays (Applied Biosystems/ThermoFisher Scientific, Foster City, CA) were used to assess the expression of 93 genes selected based on their selectivity and sensitivity to important hepatic receptors known to be modulated by environmental chemicals; importance in human hepatocyte functionality; and hepatotoxicity. Three "housekeeping" endogenous control genes were also included and used for normalization: actin beta (ACTB), Glyceraldehyde 3 phosphate dehydrogenase (GAPDH) and RNA Polymerase II Subunit A (POLR2A). qRT-PCR was conducted according to the manufacturer's protocol.

outcome, inactive:
Oc1ccc(O)cc1, O=C1O[C@H]([C@H](O)CO)C(O)=C1O, CCCCC(CC)COP(=O)(OCC(CC)CCCC)OCC(CC)CCCC (stereo not given), COC(=O)CCCC(=O)OC, CCCCCCC(CCCCCCCCCCC(=O)OCC(COC(C)=O)OC(C)=O)OC(C)=O (stereo not given), CC(C)OC(=O)C(C)(C)Oc1ccc(C(=O)c2ccc(Cl)cc2)cc1, CC1(C)C(=O)NC(=O)N1CO, O=C1c2c(O)cccc2Cc2cccc(O)c21, Cc1cc(Cc2ccc(N)c(C)c2)ccc1N, N[C@@H](Cc1c[nH]c2ccccc12)C(=O)O, C/C=C/c1ccc(OC)cc1, NC=O, NC1CCCCC1, O=C(O)CC(O)(CC(=O)O)C(=O)O, Oc1ccccc1O, CC(C)(C)c1ccccc1, CCCCCCC(C=O)=Cc1ccccc1, CN(C)CCCN(C)CCCN(C)C, NCCOCCOCCN, O=C(Oc1ccccc1)c1cccc(C(=O)Oc2ccccc2)c1, CCCCC(CC)CO (stereo not given), C#CC(O)C(CC)CCCC (stereo not given), CCCC(=O)O, CC(=O)OCC(COC(C)=O)OC(C)=O, CC(N)=O, CC(C)c1cccc(C(C)C)c1, OCC(O)CO, CO[C@@H]1COCC[C@@H]1N[C@@H]1CC[C@@](C(=O)N2CCc3ncc(C(F)(F)F)cc3C2)(C(C)C)C1, CCCCCCCCCCCCCCCCO, CCCCCCCCCC[N+](C)(C)[O-], Cc1cc(SC2=C(O)C[C@@](CCc3ccc(N)cc3)(C(C)C)OC2=O)c(C(C)(C)C)cc1CO, O=Cc1ccccc1C=O

AC50, active:
OCC(CO)n1cnc(-c2ccc(F)cc2)c1-c1ccnc(Oc2ccccc2)n1 28.4 µM, Cc1c(C)c2c(c(C)c1O)CCC(C)(COc1ccc(CC3SC(=O)NC3=O)cc1)O2 (stereo not given) 25 µM, CN(C)CCCN1c2ccccc2Sc2ccc(Cl)cc21 26.6 µM, O=C(N[C@@H](c1ccccc1)[C@@H]1CCCCN1)c1cccc(C(F)(F)F)c1Cl 25.5 µM, CC(=O)O[C@]1(C(C)=O)CC[C@H]2[C@@H]3C=C(Cl)C4=CC(=O)[C@@H]5C[C@@H]5[C@]4(C)[C@H]3CC[C@@]21C 50 µM, Nc1nc(=S)c2[nH]cnc2[nH]1 6.35 µM, CN(C)C(=O)NC1(c2ccccc2)CCN(CC[C@@]2(c3ccc(F)c(F)c3)CN(C(=O)c3ccccc3)CCO2)CC1 36.8 µM, Nc1nc(Cl)nc2c1ncn2[C@H]1C[C@H](O)[C@@H](CO)O1 1.72 µM

Source: PubChem BioAssay (EPA / NIEHS)
